Records with an inconclusive call do not appear. A call without a number means that no potency is given here. Activity calls are given as the source filed them. Unless noted, calls come from the whole dose curve; as a rule, active = well fitted curve in the direction sought with a large enough effect; inconclusive = small, poorly fitted or top-dose-only effect, or another doubt; inactive = no such curve, though single readings can be large; an effect the other way counts as inactive or inconclusive.
Key:
[1] = target: Cytochrome P450 3A4 (Homo sapiens) (UniProt P08684); assay: qHTS Assay for Activators of Cytochrome P450 3A4 (AID 885); note: nearly all actives have a fitted effect of over 65% in size
Cytochrome P450 3A4 (Homo sapiens), sequence (P08684 whole entry, looked up): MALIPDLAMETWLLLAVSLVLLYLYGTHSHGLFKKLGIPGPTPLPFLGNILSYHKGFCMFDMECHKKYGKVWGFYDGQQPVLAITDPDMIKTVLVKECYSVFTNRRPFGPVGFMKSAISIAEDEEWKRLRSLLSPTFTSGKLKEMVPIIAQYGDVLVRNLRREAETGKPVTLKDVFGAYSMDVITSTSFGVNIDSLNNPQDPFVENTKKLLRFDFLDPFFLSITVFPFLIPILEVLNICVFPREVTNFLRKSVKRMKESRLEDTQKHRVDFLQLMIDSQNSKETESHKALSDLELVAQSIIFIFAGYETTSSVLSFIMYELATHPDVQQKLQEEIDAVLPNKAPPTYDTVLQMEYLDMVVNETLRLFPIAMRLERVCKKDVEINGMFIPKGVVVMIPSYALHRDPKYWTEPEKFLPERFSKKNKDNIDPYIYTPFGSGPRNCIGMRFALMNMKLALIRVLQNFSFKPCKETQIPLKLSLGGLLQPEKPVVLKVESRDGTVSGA
Summary of the method: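 Using 20nM recombinant human CYP3A4 in potassium phosphate (200mM), substrate Luciferin-PPXE at 25uM, luminescent luciferin detection followed a 60-min RT NADPH reaction; data scaled to 57 uM ketoconazole.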

[2] = qHTS Assay for Lipid Storage Modulators (AID 1519; calls by dose curve); conditions: Drosophila S3 cells, BODIPY lipid droplet/cell ratio, laser cytometry, cells loaded with oleic acid; for activity change, negative = inhibition: at 57.5 µM (top of the series)
Summary of the method: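 Cells seeded at 5,000 per well were treated with compounds over a concentration series and loaded with oleic acid (400 uM, as added). Lipid droplet fluorescence (488 nm excitation, 500-530 nm channel) was read by laser-scanning cytometry and normalized to 20 uM Triacsin C.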

[3] = target: Ubiquitin carboxyl-terminal hydrolase 1 (Homo sapiens) (UniProt O94782); assay: Inhibitors of USP1/UAF1: Pilot qHTS (AID 504865); note: nearly all actives have a fitted effect of over 35% in size; note: potency is the fitted concentration of half-maximal effect;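 for activity change, negative = inhibition: rhodamine fluorescence freed from ubiquitin-rhodamine substrate followed over time; top concentration of the series differs between compounds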
Ubiquitin carboxyl-terminal hydrolase 1 (Homo sapiens), sequence (O94782 whole entry, looked up): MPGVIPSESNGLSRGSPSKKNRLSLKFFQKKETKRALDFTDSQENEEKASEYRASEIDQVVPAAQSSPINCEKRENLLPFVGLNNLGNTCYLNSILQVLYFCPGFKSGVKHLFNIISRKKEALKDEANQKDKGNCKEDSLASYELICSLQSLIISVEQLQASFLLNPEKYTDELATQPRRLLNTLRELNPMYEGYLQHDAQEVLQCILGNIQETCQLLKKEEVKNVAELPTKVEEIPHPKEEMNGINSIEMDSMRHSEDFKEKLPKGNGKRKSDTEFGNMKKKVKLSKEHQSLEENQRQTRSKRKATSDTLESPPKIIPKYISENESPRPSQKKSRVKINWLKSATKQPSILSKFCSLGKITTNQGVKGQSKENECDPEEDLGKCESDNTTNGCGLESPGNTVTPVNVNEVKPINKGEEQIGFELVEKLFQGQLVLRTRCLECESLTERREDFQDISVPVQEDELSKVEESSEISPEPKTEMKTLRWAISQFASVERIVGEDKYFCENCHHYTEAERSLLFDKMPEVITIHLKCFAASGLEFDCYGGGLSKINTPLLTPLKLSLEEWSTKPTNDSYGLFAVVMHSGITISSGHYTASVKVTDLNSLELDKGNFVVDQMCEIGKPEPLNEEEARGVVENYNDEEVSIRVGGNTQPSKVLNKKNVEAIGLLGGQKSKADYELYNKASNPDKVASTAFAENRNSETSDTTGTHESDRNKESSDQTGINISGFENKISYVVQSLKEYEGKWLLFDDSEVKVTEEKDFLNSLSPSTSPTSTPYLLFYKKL
Summary of the method: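 Deubiquitinase activity followed as kinetic rhodamine fluorescence release from 150 nM Ub-Rho. 1 nM USP1/UAF1 with compound, after 15 min room-temperature preincubation, in HEPES pH 7.8 buffer containing TCEP, EDTA, BSA and Tween-20.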

[4] = target: DNA dC->dU-editing enzyme APOBEC-3G (Homo sapiens) (UniProt Q9HC16); assay: qHTS for inhibitors of Vif-A3G interactions: Validation (AID 588379)
DNA dC->dU-editing enzyme APOBEC-3G (Homo sapiens), sequence (Q9HC16 whole entry, looked up): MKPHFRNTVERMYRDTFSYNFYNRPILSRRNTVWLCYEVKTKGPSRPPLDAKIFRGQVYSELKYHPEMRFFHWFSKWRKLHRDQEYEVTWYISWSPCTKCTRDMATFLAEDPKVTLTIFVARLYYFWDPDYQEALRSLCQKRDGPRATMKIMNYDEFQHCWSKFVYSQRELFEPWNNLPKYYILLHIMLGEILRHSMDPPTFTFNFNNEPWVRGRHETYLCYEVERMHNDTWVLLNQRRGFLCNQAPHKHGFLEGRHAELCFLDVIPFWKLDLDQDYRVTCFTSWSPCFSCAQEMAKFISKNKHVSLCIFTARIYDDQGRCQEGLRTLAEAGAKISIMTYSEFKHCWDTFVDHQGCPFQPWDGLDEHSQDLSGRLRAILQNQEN
Summary of the method: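 Yellow fluorescence (Ex 488, Em 500-530) of Vif-coexpressing HeLa A3G-eYFP cells, scanned by Acumen cytometer, reports blocked A3G degradation. Cells plated at 700/well overnight at 37 deg C before compound addition, then a further overnight compound incubation at 37 deg C.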

[5] = target: Cytochrome P450 3A4 (Homo sapiens) (UniProt P08684); assay: qHTS Assay for Inhibitors and Substrates of Cytochrome P450 3A4 (AID 884); note: nearly all actives have a fitted effect of over 50% in size; note: potency is the fitted concentration of half-maximal effect
Summary of the method: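 Luminescent readout of luciferin produced by CYP3A4 (20 nM) dealkylation of Luciferin-PPXE, 25 uM (its KM). NADPH-driven reaction ran 60 min at RT after 10 min compound preincubation; data scaled to 57 uM ketoconazole as 100% inhibition.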

[6] = Confirmation and Secondary Assay for Modulators of Hemoglobin Beta Chain Splicing at IVS2 654 locus (AID 910);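 note: HeLa cells stably carrying EGFP split by mutant beta-globin IVS2-654 intron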
Summary of the method: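 Readout: per-well total peak green fluorescence (488 nm ex, 500–520 nm em) from objects 5–250 µm, reflecting correct splicing of an EGFP-654 reporter. Compounds were applied for 2 days at 37 °C to overnight-plated HeLa EGFP-654 cells; controls were DMSO and 500 nM IVS2-654 PNA.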

[7] = Confirmation and Secondary Assay for Modulators of Hemoglobin Beta Chain Splicing at IVS2 705 locus (AID 930);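 note: HeLa cells stably expressing the EGFP-705 splicing reporter; GFP fluorescence per well restored by corrected splicing of the IVS2-705 intron in EGFP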
Summary of the method: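 Read-out: total peak GFP fluorescence per well (488 nm excitation, 500-520 nm emission) by laser-scanning cytometry. Cells: HeLa EGFP-705 splicing reporter, 2 days compound exposure in Optimem/2% FCS.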

[8] = target: Luciferin 4-monooxygenase (Photinus pyralis) (UniProt P08659); assay: Biochemical firefly luciferase enzyme assay for NPC (AID 624030);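 note: purified P. pyralis luciferase at 10 nM with luciferin and ATP substrate; nearly all actives have a fitted effect of over 70% in size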
Luciferin 4-monooxygenase (Photinus pyralis), sequence (P08659 whole entry, looked up): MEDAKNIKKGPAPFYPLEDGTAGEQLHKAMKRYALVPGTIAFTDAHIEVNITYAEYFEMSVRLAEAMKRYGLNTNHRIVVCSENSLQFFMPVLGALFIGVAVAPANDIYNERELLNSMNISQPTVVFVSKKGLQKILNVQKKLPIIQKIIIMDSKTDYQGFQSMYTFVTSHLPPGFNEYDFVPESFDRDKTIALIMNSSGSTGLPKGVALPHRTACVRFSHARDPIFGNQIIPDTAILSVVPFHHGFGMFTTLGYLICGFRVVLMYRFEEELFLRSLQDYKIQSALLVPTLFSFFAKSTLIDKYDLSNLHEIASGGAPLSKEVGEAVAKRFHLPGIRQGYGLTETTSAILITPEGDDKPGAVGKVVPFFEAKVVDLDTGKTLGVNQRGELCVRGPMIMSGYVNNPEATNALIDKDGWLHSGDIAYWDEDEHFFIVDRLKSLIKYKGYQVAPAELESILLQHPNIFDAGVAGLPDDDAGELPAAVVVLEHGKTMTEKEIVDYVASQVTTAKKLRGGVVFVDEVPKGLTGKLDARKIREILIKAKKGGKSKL
Summary of the method: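 Direct inhibition of firefly luciferase enzyme (10 nM final, 50 mM Tris Acetate) assessed by luminescence within 5 minutes. Percent activity scaled between DMSO and PTC124 positive control, with concentration-effect curves classified by fit quality and response.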

[9] = measured here: cell count channel max response
[10] = measured here: lipid channel max response

| SMILES | Potency [1] | activity change, negative = inhibition [2] | max response [2, 9] [%] | max response [2, 10] [%] | Potency [3] | outcome [4] | Potency [5] | Potency [6] | Potency [7] | Potency [8] |
| --- | --- | --- | --- | --- | --- | --- | --- | --- | --- | --- |
| Nc1ccn([C@@H]2O[C@H](CO)[C@@H](OP(=O)(O)O)[C@H]2O)c(=O)n1 | inactive | 4.4% (inactive) | 7.76 | 8.34 | inactive | inactive | – | – | – | – |
| NCC1O[C@@H](O[C@@H]2C(O)[C@H](O[C@H]3OC(CO)C(O)C(N)C3O)[C@@H](N)C[C@H]2N)C(N)C(O)C1O (stereo partly specified) | – | 5.31% (inactive) | 20.8 | 32.5 | inactive | – | inactive | inactive | inactive | inactive |
| C[C@H]1C[C@]2(O[C@@H]2C)C(=O)O[C@@H]2CCN(C)C/C=C(/COC(=O)[C@]1(C)O)C2=O | inactive | -0.98% (inactive) | -19.3 | -21.3 | inactive | inactive | – | – | – | – |
| C/C=C(\C)C(=O)OC1[C@@H]2C=C3C4CC(=O)OC(c5ccoc5)[C@]4(C)CCC3[C@@](C)(C2=O)C(C(O)C(=O)OC)C1(C)C (stereo partly specified) | inactive | -1.19% (inactive) | 8.66 | 12.5 | inactive | – | 12.6 µM (active) | inactive | inactive | – |
| Nc1ccn([C@H]2C[C@H](O)[C@@H](CO)O2)c(=O)n1 | – | 0.617% (inactive) | 3.42 | 2.44 | inactive | inactive | inactive | – | – | – |
| COc1ccc2c(c1OC)C(=O)O[C@H]2C1c2c(cc3c(c2OC)OCO3)CCN1C (stereo partly specified) | inactive | 8.59% (inactive) | 20.9 | 32.4 | inactive | inactive | – | inactive | inactive | – |
| COC1(C)CCC2OC2(C)CCC2C1CC2(C)C (stereo unspecified) | inactive | 4.15% (inactive) | 6.3 | 11.9 | inactive | – | 10 µM (active) | inactive | inactive | – |
| CCOC(=O)CCC(=O)O[C@H]1C(O[C@@H]2C(C)[C@H](O[C@H]3C[C@@](C)(OC)C(O)C(C)O3)C(C)C(=O)OC(CC)[C@@](C)(O)C(O)[C@H](C)C(=O)C(C)C[C@]2(C)O)OC(C)CC1N(C)C (stereo partly specified) | inactive | -0.5% (inactive) | 3.86 | 3.45 | inactive | – | 20 µM (active) | inactive | inactive | – |
| COC(=O)CC1C(C)(C)C(=O)C2CC3=C4CC(=O)OC(c5ccoc5)[C@]4(C)CCC3[C@@]1(C)C2=O (stereo partly specified) | inactive | 1.08% (inactive) | 14.1 | 18 | inactive | – | 1.58 µM (active) | inactive | inactive | – |
| CC(C)[C@H]1CC[C@@H](C)C[C@H]1O | – | -5.33% (inactive) | -11.9 | -15.2 | inactive | inactive | inactive | – | – | – |
| O=c1c(-c2ccc(O[C@@H]3O[C@H](CO)[C@@H](O)[C@H](O)[C@H]3O)cc2)coc2cc(O)cc(O)c12 | – | 7.95% (inactive) | -1.95 | 5.64 | inactive | inactive | inactive | – | – | – |
| NCC1O[C@@H](OC2C(N)C[C@H](N)[C@@H](O[C@H]3OC(CO)C(O)C(N)C3O)C2O)C(N)C(O)C1O (stereo partly specified) | – | 2.92% (inactive) | 11.9 | 7.99 | inactive | – | inactive | inactive | inactive | inactive |
| OCC1OC(Oc2cccc3cccnc23)C(O)C(O)C1O (stereo unspecified) | – | -4.73% (inactive) | -12.4 | -14.1 | inactive | inactive | inactive | – | – | – |
| O=c1cc(-c2ccc(O)cc2)oc2ccc(O)cc12 | inactive | 6.92% (inactive) | 7.61 | 15.4 | inactive | – | 3.16 µM (active) | inactive | inactive | – |
| C=CC1=C(C(=O)O)N2C(=O)C(NC(=O)/C(=N\O)c3csc(N)n3)C2SC1 (stereo unspecified) | – | 3.88% (inactive) | 11.5 | 17.7 | inactive | – | inactive | inactive | inactive | inactive |
| O=C1c2ccccc2C(=O)c2c(O)c(O)cc(O)c21 | inactive | 12.2% (inactive) | -4.21 | 7.97 | 25.1 µM (active) | inactive | – | inactive | inactive | – |
| COC(=O)CC1C(C)(C)C(O)C2CC3=C4C=C(OC)OC(c5ccoc5)[C@]4(C)CCC3[C@@]1(C)C2=O (stereo partly specified) | inactive | -1.2% (inactive) | 2.63 | 3.16 | inactive | – | 10 µM (active) | inactive | inactive | – |
| C=C[C@](C)(O)CCC1C(=C)CCC2[C@@](C)(CO)CCC[C@@]12C (stereo partly specified) | inactive | 2.53% (inactive) | -1.43 | 3.55 | inactive | – | 2.51 µM (active) | inactive | inactive | – |
| CC1(C)C(=O)CC[C@@]2(C)C1CC(O)[C@@]1(C)C3=CC(=O)OC(c4ccoc4)[C@]3(C)CCC21 (stereo partly specified) | inactive | 11% (inactive) | 13.9 | 28.4 | inactive | – | 15.8 µM (active) | inactive | inactive | – |
| COc1cc2c(cc1OC)Cc1cc(OC)c(OC)cc1Cc1cc(OC)c(OC)cc1C2 | inactive | -1.62% (inactive) | 2.54 | 2.42 | inactive | – | 12.6 µM (active) | inactive | inactive | – |
| COc1cc(OC)c2c(=O)c(O)c(-c3ccc(OC)c(OC)c3)oc2c1 | inactive | 4.09% (inactive) | 5.03 | 9.16 | inactive | – | 2.51 µM (active) | inactive | inactive | – |
| C=C1C(C2(C)C=CC(=O)C(C)(C)C2CC(=O)OC)CC[C@@]2(C)C(c3ccoc3)OC(=O)C3OC132 (stereo partly specified) | inactive | 4.06% (inactive) | 5.07 | 10.2 | inactive | – | 2.51 µM (active) | inactive | inactive | – |
| C[C@@]12CCC(O)C[C@H]1CCc1ccccc12 (stereo partly specified) | – | 1.53% (inactive) | 0.578 | 6.01 | inactive | – | inactive | inactive | inactive | – |

Source: PubChem BioAssay (NCATS)
